According to PubChem BioAssay AID2107 (National Center for Advancing Translational Sciences (NCATS), 2009):
Screen size: about 240,000 compounds; about 20 (0.008%) were called active. Not shown: some 1% with an inconclusive outcome. The call rests on the fitted dose curve; in most records, active means well fitted inhibition curve with a large enough effect; inconclusive means small, poorly fitted or top-dose-only effect, or effect the other way; inactive means flat fitted curve, though single readings scatter. Only a sample is shown. Peptide text beside a SMILES is read from it.

Target: Alpha-galactosidase A (Homo sapiens) (UniProt P06280)
Assay: qHTS Assay for Inhibitors and Activators of Human alpha-Galactosidase From Spleen Homogenate;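 further: 0% = enzyme with vehicle and -100% = no enzyme basal signal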
Details: 4MU-alpha-Gal fluorescence, 40 min; series mostly up to 80 µM
Text: NIH Chemical Genomics Center [NCGC] NIH Molecular Libraries Probe Production Centers Network [MLPCN] MLPCN Grant: R03 MH084842-01 Assay Submitter (PI): Wei Zheng NCGC Assay Overview: Alpha-galactosidase is a homodimeric glycoprotein that hydrolyzes the terminal alpha-galactosyl moieties from glycolipids and glycoproteins. Deficiency of this enzyme results in Fabry Disease with progressive accumulation of globotriaosylceramide and other glycosphingolipids in vascular endothelial cells that causes renal failure, myocardial infarction and stroke, and premature death in patients. It has been reported that the improper folding and trafficking of alpha-galactosidase resulting from genetic mutations may account for a significant number of Fabry patients. […] We optimized this alpha-galactosidase assay in 1536-well plate format for identification of novel small molecule inhibitors or activators with structures other than the sugar analogs in order to develop new pharmacological chaperones. In particular, this assay is directed towards discovering compounds active in more natural setting, tissue homogenate, that may have been missed by screens of the purified enzyme under more stringent conditions.
NCGC Assay Protocol Summary: This is a fluorogenic enzyme assay with 4-methylumbelliferyl-alpha-D-galactopyranoside as the substrate and human spleen homogenate containing alpha-galactosidase as the enzyme preparation. Upon hydrolysis of this fluorogenic substrate, the resulting product, 4-methylumbelliferone (which excites at 365 nm and emits at 440 nm) can be detected by a fluorescence plate reader. Data were normalized to the controls for basal activity (without enzyme) and 100% activity (with enzyme). The AC50 values were determined from concentration-response data modeled with the standard Hill equation. Assay buffer: 50 mM citric acid (titrated with potassium phosphate to pH 5.0), 0.01% Tween-20 (pH 5.0 is an optimal condition for this enzyme assay) 1536-well assay protocol for the alpha-galactosidase from human spleen homogenate: (1) Add 2 ul/well spleen homogenate (1 ug) (2) Add 23 nL compounds in DMSO solution. The final titration was 0.5 nM to 58 uM. (3) Add 2 ul of substrate (1 mM final) (4) Incubate at 37C for 40 min (5) Add 2 ul stop solution (1M NaOH and 1M Glycine mixture, pH 10) (6) Detect the assay plate in a ViewLux plate reader (PerkinElmer) with Ex=365 nm and Em=440nm. Keywords: Alpha-galactosidase, Fabry Disease, pharmacological chaperone, chaperone therapy, high throughput screening, alpha- galactosidase inhibitor, MLSMR, MLSCN, NIH Roadmap, qHTS and NCGC

Sequence of Alpha-galactosidase A (Homo sapiens) (P06280 32-429 limits assumed): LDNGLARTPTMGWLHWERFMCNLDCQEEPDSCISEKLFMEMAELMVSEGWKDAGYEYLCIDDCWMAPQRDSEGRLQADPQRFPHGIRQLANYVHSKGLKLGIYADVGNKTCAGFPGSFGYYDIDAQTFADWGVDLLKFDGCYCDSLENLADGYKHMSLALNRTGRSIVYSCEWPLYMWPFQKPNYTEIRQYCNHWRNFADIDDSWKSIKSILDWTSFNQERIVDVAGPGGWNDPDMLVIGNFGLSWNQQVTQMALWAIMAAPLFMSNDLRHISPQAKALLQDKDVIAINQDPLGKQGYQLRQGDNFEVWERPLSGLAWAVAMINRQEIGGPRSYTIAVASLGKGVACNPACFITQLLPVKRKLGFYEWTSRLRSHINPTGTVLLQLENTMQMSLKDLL

Activity change, negative = inhibition, inactive:
CCn1c(SCC(=O)N/N=C/c2ccncc2)nc2ccccc21
Cc1ccc(Br)cc1
COc1ccc(C(=O)C2CCCN(C(=O)c3cnsn3)C2)c(C)c1 (stereo not given)
CC(C)(C)c1ccc(OC2=CS(=O)(=O)c3ccccc32)cc1
CCn1cc(C(=O)NCCCN2CCCCCC2)c(=O)c2cc(S(=O)(=O)N3CCc4ccccc4C3)ccc21
Cc1ccc(C)c(NS(=O)(=O)c2cc(Br)cnc2N)c1
CCN(CC)/[N+]([O-])=N/Oc1cc(O/[N+]([O-])=N/N2CCCC2CO)c([N+](=O)[O-])cc1[N+](=O)[O-] (stereo not given)
CCn1c(NC(=O)c2nn(C)cc2Br)nc2ccccc21
O=C(/C=C/Sc1ncn[nH]1)c1ccc(Cl)cc1
Cc1cc(C)nc(SC(C)C(=O)N/N=C/c2cccs2)n1 (stereo not given)
CCN(CC)CCN1C(=O)C(=O)/C(=C(/O)c2cnn(-c3ccccc3)c2C)C1c1cccs1 (stereo not given)
Cc1cc(F)ccc1S(=O)(=O)N1CCCOC1CNC(=O)C(=O)NCCC1=CCCCC1 (stereo not given)
CN(Cc1nc2ccc(F)cc2[nH]1)Cc1nc(CC2CC2)no1
COc1ccc(C(CCN2CCOCC2)c2c(OC)cc(OC)c3c2OC(=O)CC3c2ccc(OC)cc2)cc1 (stereo not given)
O=C1C2C(c3ccccc3)CC=CC2C(c2ccoc2)N1Cc1ccccc1 (stereo not given)
O=C1C[C@@H](c2ccc3ccccc3c2)N1S(=O)(=O)c1ccccc1[N+](=O)[O-]
Cc1onc(-c2c(Cl)cccc2Cl)c1C(=O)NNC(=O)c1c(-c2c(Cl)cccc2Cl)noc1C
COc1ccc(C(=O)C[n+]2ccc(N)c(C)c2C)cc1
CCN(C(=O)COC(=O)c1cc(NS(=O)(=O)c2ccc(Cl)c([N+](=O)[O-])c2)ccc1O)C1CCCCC1
Cc1ccc(-c2nn(-c3ccccc3)cc2C(=O)Nc2cccc(S(=O)(=O)N3CCOCC3)c2)cc1
CCc1nc(C)cn1S(=O)(=O)c1cc([N+](=O)[O-])ccc1Cl
COc1ccc(CN2CCC(c3nc4ccc(Cl)cc4[nH]3)CC2)cc1
O=C(COc1ccc(NC(=O)c2ccccc2[N+](=O)[O-])cc1)c1ccc(F)cc1
C=C1CCN(C(CC(C)C)C(=O)N2CCOCC2)S(=O)(=O)c2ccccc21 (stereo not given)
CC(C)C[C@@H](N)c1nnc(SCC(=O)c2ccc(Cl)cc2)o1
Fc1ccc(Cl)cc1-c1nc(Nc2ccncc2)c2nccnc2n1
Cc1scc(C(=O)NNC(=S)NCc2ccccc2)c1C
Cc1cccc(-[n+]2c(-c3cccc(Br)c3)[nH]c3nc4ccccc4nc32)c1
O=[N+]([O-])c1ccccc1S(=O)(=O)Nc1cccc2cccnc12
C=C1CCN(Cc2ccc(OC)cc2)S(=O)(=O)c2ccccc21
COc1cc(OC)c2c(c1C(CCN1CCCCC1)c1ccc(N(C)C)cc1)OC(=O)CC2c1ccc(N(C)C)cc1 (stereo not given)
CCN(CC)S(=O)(=O)c1ccc(N(C)Cc2ccc(C(F)(F)F)cc2)nc1
CCOc1ccc(NC(=O)CN(C)CC(=O)Nc2cccc(Cl)c2C)cc1OCC
Cc1cccc(NC(=S)Nc2ccc3cn[nH]c3c2)c1
O=C(CCl)N(Cc1cccc([N+](=O)[O-])c1)c1cccc(Cl)c1
CCCCc1nn(-c2ccccc2C(F)(F)F)c(=O)n1Cc1ccc(-c2ccccc2S(=O)(=O)NC(=O)c2sccc2C)cc1
CCCCC/C=C/C=C/C=O
CC(Sc1nnc2c(n1)C1CCC2(C)C1(C)C)C(=O)Nc1ccccc1 (stereo not given)
CO[C@@]12[C@@H](COC(N)=O)C3=C(C(=O)C(C)=C(N)C3=O)N1C[C@@H]1N[C@@H]12
O=C1CN(Cc2ccccc2)S(=O)(=O)c2ccccc21
CCOC(=O)Cn1c(=O)sc2cccc(Cl)c21
Cc1nc2c(C(=O)NCc3cccs3)cnn2c(C)c1Cc1ccc(F)cc1
Cc1ccc(OCC(=O)Nc2ccccc2Sc2ccc(Cl)cc2)c([N+](=O)[O-])n1
Cc1cc2oc(=O)cc(-c3ccccc3)c2c(C)c1-c1ccc(OC(F)(F)F)cc1
H-EHIPA-OH
O=C(NC1CCN(Cc2ccccc2)CC1)c1ccc(Oc2cc(Cl)cc(Cl)c2)o1
Cc1ccc(CNC(=O)C2(C(F)(F)F)C/C(=C\Cc3ccccc3)CCCO2)o1 (stereo not given)
CCCC[C@@H]1C[C@H]1C(NC(=O)c1ccco1)c1ccc(C(=O)OC)cc1 (stereo not given in full)
CCCN1CCC(=O)N(C(CSc2ccc(OC)cc2)Cc2ccccc2)CC1 (stereo not given)
COc1ccc(C2/C=C\CN(C(=O)c3ccc(C)cc3)C(Cc3ccccc3)C(=O)N2Cc2ccc(F)cc2)cc1 (stereo not given)
c1ccc2c(Nc3ccncc3)nc(-c3ccc4c(c3)OCO4)nc2c1
COc1ccc(-c2ccc(OC)c(C3C4C=CCC(C)C4C(=O)N3Cc3ccccc3)c2)cc1C (stereo not given)
S=C(NCCc1ccccc1)NCc1ccccc1Cl
C=CCN(C(=O)c1cc(C)cc(C)c1)C1(C(=O)Nc2ccccc2)CCN(C(C)C)CC1
CCCCCOc1ccc(/C=C/C(=O)NCCc2nc3ccccc3[nH]2)cc1OC
O=C(O)C1CC=CC2CCN(C3CCCCC3)C(=O)C21 (stereo not given)
CCOc1cc(-c2conc2N)cc(OCC)c1OCC
CC1(OC(=O)c2ccc(Cl)nc2)C(=O)Cc2cc(-c3ccsc3)ncc2C1=O (stereo not given) 4.14% [at 17.5 µM]
O=C(O)CCc1nc2cc(Cl)ccc2n(Cc2ccccc2)c1=O
Cc1ccc(S(=O)(=O)c2nc(NCCCn3ccnc3)sc2Cl)cc1
COc1cccc2sc(N(CCCN(C)C)C(=O)C(c3ccccc3)c3ccccc3)nc12
CC(=O)OCCC(C)C
CN(C)CCOCCOc1ccc(Cl)c2ccccc12
COC(=O)CCc1ccccc1S(=O)(=O)N(CCC(=O)OC)Cc1ccccc1
CC(C)C(NS(=O)(=O)c1ccc(-c2ccc(Br)cc2)cc1)C(=O)O (stereo not given)
CCn1c2ccccc2c2cc(NC(=O)Nc3ccc([N+](=O)[O-])cc3C)ccc21
COc1ccc(NC(=O)CSc2nnc(-c3ccccc3F)n2C2CC2)cc1S(N)(=O)=O
Cc1cc(C(=O)COc2ccccc2[N+](=O)[O-])c(C)n1-c1cccc(S(=O)(=O)N2CCOCC2)c1
Oc1ccc(-c2c(-c3ccccc3)nn3c(C(F)(F)F)cc(C(F)(F)F)nc23)cc1
CCCn1c(C)nc2c(NCCCCN(CC)CC)nc(C)nc21
COc1ccc(C2=Nn3c(nnc3-c3ccccc3O)SC2)cc1
O=C(Cc1coc2ccc3ccccc3c12)NCc1cccs1
O=C(CSC(=S)N1CCCCC1)c1c(F)cccc1F
O=c1c([N+](=O)[O-])cccn1Cc1ccc(F)cc1Cl
CCc1nnc(NC(=O)C2CC(=O)N(c3ccc4c(c3)OCCO4)C2)s1 (stereo not given)
CCOC(=O)N1CCN(C(=O)c2ccccc2N(Cc2ccccc2)S(=O)(=O)c2ccc(OC)cc2)CC1
O=S(O)S(=O)(=O)O
COc1c(O)c2c(=O)cc(OC)c3c4c(OC)cc(=O)c5c(O)c(OC)c6c(c(c1C[C@@](C)(O)[C@H]6C(C)=O)c23)c54
NC(=O)C1(C(N)=O)OC1c1ccc(Cl)cc1Cl (stereo not given)
C/C(=N/N1CCN(Cc2cccc3ccccc23)CC1)c1cccnc1
COc1ccc(N(C(=O)c2ccc(C)cc2)S(=O)(=O)c2cccs2)cc1
C[C@H]1CC[C@H](C(=O)O)N[C@@H]1c1ccc(C#Cc2ccccc2)cc1 7.47% [at 17.5 µM]
COc1ccc(-c2cn3ccc(C)cc3n2)cc1
CCN(CC)CCOCCOc1ccc(Cl)c2ccccc12
Cc1noc(C)c1-c1ccc2ncnc(NC(C)c3ccco3)c2c1 (stereo not given)
Nc1ncnc2c1ncn2C1CC(O)C(CO)O1 (stereo not given)
O=C(Nc1ccc2c(c1)OCO2)c1sc2cc(Cl)ccc2c1Cl
C/C(=N\NC(=O)c1ccc(C)cc1)C1C(=O)c2ccccc2C1=O
COc1ccccc1N1CCN(C(=O)c2ccc(Cl)c(S(=O)(=O)N3CCCC3)c2)CC1
CCOC(OCC)OCC
Cc1ccc(C)c2[nH]c(=O)c(CN(Cc3cccnc3)C(=S)NCc3ccco3)cc12
Cc1ccc(CNC(=O)C2(C(F)(F)F)C/C(=C\CCO)CCCO2)o1 (stereo not given)
COc1cccc(NC(=O)CC2C(=O)NCCN2C(=S)Nc2ccc(F)cc2)c1 (stereo not given)
Cc1ccc(SCC(CC(C)C)N2CCN(CCc3ccccc3)CCC2=O)cc1 (stereo not given)
COC(=O)c1sc(=S)n(-c2ccc(Cl)cc2)c1C
COC(=O)c1ccc([C@@H](O)[C@H](C)C(=O)CC(=O)OC(C)(C)C)cc1
C[C@@H](O)[C@@H]1NC(=O)[C@H](CCCCN)NC(=O)[C@H](Cc2c[nH]c3ccccc23)NC(=O)[C@H](Cc2ccccc2)NC(=O)[C@H](Cc2ccccc2)NC(=O)[C@H](CC(N)=O)NC(=O)[C@H](CCCCN)NC(=O)[C@@H](NC(=O)[C@@H]2CCCN2)CSSC[C@@H](C(=O)N[C@@H](CCCCN)C(=O)O)NC(=O)[C@H](CO)NC(=O)[C@H](CO)NC(=O)[C@H](Cc2ccccc2)NC1=O (HELM PEPTIDE1{P.C.K.N.F.F.W.K.T.F.S.S.C.K}$PEPTIDE1,PEPTIDE1,2:R3-13:R3$$$V2.0)
Cc1ccccc1N1CCN(Cc2nc(Cc3ccccc3F)no2)CC1
O=c1cc(-c2ccc(O)cc2)oc2c(-c3cc(-c4cc(=O)c5c(O)cc(O)cc5o4)ccc3O)c(O)ccc12
O=C(CSc1nc(O)c(Cc2ccccc2)c(=O)[nH]1)Nc1nc2c(s1)CCCC2
CCOC(=O)C1=C(CN2CCc3ccccc32)NC(=O)NC1c1ccc(Cl)cc1 (stereo not given)
C=CCOC(=O)C(=C)C
COc1ccc(-c2ccc(C3C4C=CCCC4(C)C(=O)N3Cc3ccccc3)c(F)c2)cc1OC (stereo not given)
Cc1cccc(CNc2ccnc(-c3cccnc3)n2)c1
OCCC(O)CO (stereo not given)
C/C=C/c1ccc(OCC(O)CN2CCCCCCC2)c(OC)c1 (stereo not given)
Cc1ccc(N(C(=O)c2ccc(S(=O)(=O)N(C)C)cc2)C2C=CS(=O)(=O)C2)cc1 (stereo not given)
CC[C@H](C)[C@H](NC(=O)[C@H](CCCNC(=N)N)NC(=O)[C@H](CCCNC(=N)N)NC(=O)[C@H](CC(C)C)NC(=O)[C@H](Cc1ccccc1)NC(=O)CNC(=O)CNC(=O)[C@@H](N)Cc1ccc(O)cc1)C(=O)N[C@@H](CCCNC(=N)N)C(=O)N1CCC[C@H]1C(=O)N[C@@H](CCCCN)C(=O)N[C@@H](CC(C)C)C(=O)N[C@@H](CCCCN)C(=O)N[C@@H](Cc1c[nH]c2ccccc12)C(=O)N[C@@H](CC(=O)O)C(=O)N[C@@H](CC(N)=O)C(=O)N[C@@H](CCC(N)=O)C(=O)O
CC(C)=CCC[C@]1(C)[C@@H](CC=C(C)C)C[C@@]2(CC=C(C)C)C(=O)[C@]1(C(=O)C(C)C)C(=O)C(CC=C(C)C)=C2O
COC(=O)C(CC(C)C)NS(=O)(=O)c1cc(Br)ccc1Br (stereo not given)
